The supplement of paper PMC12494721
Counter-ions that a name gives are not always drawn.

Columns and labels:
Conditions in all cases: incubation time: 27 h, anaerobic, 37 °C;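 for the amine columns active = adjusted P below 0.05 in both replicates with a change the same way and a mean fold change under 0.8 or over 1.25; inactive = the rest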
[1] = tested on: Clostridium sporogenes DSM 1664; experiment: growth (OD595) fold change vs plate DMSO controls (fold change (ratio)); higher = more growth
Procedure, shortened: (§1)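 The 96-well mGAM cultures had been kept anaerobic for 27 h at 37 °C before being shaken and read at 595 nm. Blank subtraction, compound background correction with 20 µM compound solutions in water, and a calibration factor of 5 turned the readings into OD. Growth is given as the fold change versus the median of plate DMSO controls. Fold changes above 1.5 were set to NA, and the values are means of 2 biological replicates.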

Escherichia coli IAI1 [2] = experiment: as above
Procedure, shortened: as §1

[3] = tested on: Klebsiella aerogenes DSM 30053; experiment: as above
Procedure, shortened: as §1

[4] = tested on: Ruminococcus gnavus DSM 108212; experiment: as above
Procedure, shortened: as §1

[5] = tested on: Klebsiella aerogenes DSM 30053; experiment: fold change of Histamine concentration vs plate DMSO controls (fold change (ratio)); higher = more amine produced, active = hit call of the paper (significant change in both replicates, either direction)
Procedure, shortened: (§2)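 Anaerobic mGAM cultures of four gut bacterial strains were grown at 37 °C for 27 h in 80 µL wells, starting at OD 0.1 before 1:1 dilution. Compounds were at 20 µM final (sweeteners 50 µM). Whole cultures were extracted with cold acetonitrile/methanol containing 0.1% formic acid and centrifuged. Amines were quantified by LC–triple-quadrupole MS (dynamic MRM) against external calibration curves and drift-corrected within batch. Each value is the fold change versus plate DMSO controls, averaged over 2 biological replicates.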

[6] = tested on: Clostridium sporogenes DSM 1664; experiment: fold change of Tryptamine concentration vs plate DMSO controls (fold change (ratio)); higher = more amine produced, active = hit call of the paper (significant change in both replicates, either direction)
Procedure, shortened: as §2

[7] = tested on: Ruminococcus gnavus DSM 108212; experiment: as above
Procedure, shortened: as §2

Escherichia coli IAI1 [8] = experiment: fold change of Putrescine concentration vs plate DMSO controls (fold change (ratio)); higher = more amine produced, active = hit call of the paper (significant change in both replicates, either direction)
Procedure, shortened: as §2

[9] = tested on: Klebsiella aerogenes DSM 30053; experiment: as above
Procedure, shortened: as §2

Escherichia coli IAI1 [10] = experiment: fold change of Cadaverine concentration vs plate DMSO controls (fold change (ratio)); higher = more amine produced, active = hit call of the paper (significant change in both replicates, either direction)
Procedure, shortened: as §2

[11] = tested on: Klebsiella aerogenes DSM 30053; experiment: as above
Procedure, shortened: as §2

[12] = tested on: Ruminococcus gnavus DSM 108212; experiment: fold change of 2-Phenylethylamine concentration vs plate DMSO controls (fold change (ratio)); higher = more amine produced, active = hit call of the paper (significant change in both replicates, either direction)
Procedure, shortened: as §2

SMILES	growth [1]	growth (Escherichia coli IAI1 [2])	growth [3]	growth [4]	fold change of Histamine concentration [5]	fold change of Tryptamine concentration [6]	fold change of Tryptamine concentration [7]	fold change of Putrescine concentration (Escherichia coli IAI1 [8])	fold change of Putrescine concentration [9]	fold change of Cadaverine concentration (Escherichia coli IAI1 [10])	fold change of Cadaverine concentration [11]	fold change of 2-Phenylethylamine concentration [12]
O=C1NCCN1CCN1CCC(c2cn(-c3ccc(F)cc3)c3ccc(Cl)cc23)CC1 [Sertindole] (20 µM)	0.981	1.05	1.09	1.16	0.923 (inactive)	0.952 (inactive)	0.908 (inactive)	1.31 (inactive)	0.982 (inactive)	0.999 (inactive)	1 (inactive)	1.09 (inactive)
O=C(CO)[C@@H](O)[C@@H](O)[C@H](O)CO [D-Tagatose] (50 µM)	0.957	1.01	1.03	0.984	0.943 (inactive)	0.991 (inactive)	0.995 (inactive)	1.03 (inactive)	1.02 (inactive)	1.07 (inactive)	1.03 (inactive)	0.992 (inactive)
CN1c2cc(O)c(N=NC(N)=O)cc2CC1S(=O)(=O)O (centres undefined) [Carbazochrome sodium sulfonate] (20 µM)	1.05	1.01	1.04	0.901	1.06 (inactive)	0.976 (inactive)	1.08 (inactive)	1.01 (inactive)	0.905 (inactive)	0.975 (inactive)	1.2 (inactive)	1.21 (inactive)
CC(C)(C)NCC(O)COc1cccc2c1CCC(=O)N2 (centres undefined) [Carteolol hydrochloride] (20 µM)	0.96	1.01	0.997	0.895	0.987 (inactive)	0.985 (inactive)	1.01 (inactive)	1.01 (inactive)	0.982 (inactive)	1 (inactive)	0.996 (inactive)	0.982 (inactive)
COCCOC(=O)C1=C(C)NC(C)=C(C(=O)OC(C)C)C1c1cccc([N+](=O)[O-])c1 (centres undefined) [Nimodipine] (20 µM)	0.946	0.814	1.03	0.991	0.947 (inactive)	0.965 (inactive)	0.909 (inactive)	0.889 (inactive)	0.99 (inactive)	1.09 (inactive)	1.01 (inactive)	0.903 (inactive)
CCN(CC)CCNC(C(=O)OCCC(C)C)c1ccccc1 (centres undefined) [Camylofine chlorhydrate] (20 µM)	1.11	0.997	1.02	0.857	1.04 (inactive)	0.953 (inactive)	0.943 (inactive)	0.998 (inactive)	1 (inactive)	0.985 (inactive)	0.988 (inactive)	0.94 (inactive)
CN1CCN(C2=Nc3cc(Cl)ccc3Nc3ccccc32)CC1 [Clozapine] (20 µM)	1.01	0.997	0.984	0.688	1.01 (inactive)	1.02 (inactive)	0.947 (inactive)	1.02 (inactive)	0.989 (inactive)	0.889 (inactive)	1 (inactive)	0.92 (inactive)
COc1cccc(N(C)C(=S)Oc2ccc3c(c2)CCCC3)n1 [Liranaftate] (20 µM)	1.1	0.972	0.969	0.941	1 (inactive)	0.974 (inactive)	1.31 (active)	0.998 (inactive)	1.06 (inactive)	1.01 (inactive)	1.07 (inactive)	1.69 (active)
O=C(O)c1cc(=O)c2ccccc2o1 [Chromocarb] (20 µM)	0.945	0.984	0.99	0.957	1.02 (inactive)	1.01 (inactive)	0.989 (inactive)	1.01 (inactive)	0.998 (inactive)	0.983 (inactive)	0.979 (inactive)	0.974 (inactive)
NCCCC[C@H](N[C@@H](CCc1ccccc1)C(=O)O)C(=O)N1CCC[C@H]1C(=O)O [Lisinopril] (20 µM)	1.04	1.03	1.14	0.922	0.911 (inactive)	0.958 (inactive)	0.981 (inactive)	0.998 (inactive)	0.988 (inactive)	1.04 (inactive)	1.02 (inactive)	0.943 (inactive)
CC(C)CN(C[C@@H](O)[C@H](Cc1ccccc1)NC(=O)O[C@H]1CCOC1)S(=O)(=O)c1ccc(N)cc1 [Amprenavir] (20 µM)	1.1	1.05	0.974	0.947	0.92 (inactive)	0.952 (inactive)	1.07 (inactive)	1.14 (inactive)	1.01 (inactive)	0.952 (inactive)	1.03 (inactive)	1.08 (inactive)
COc1cc2ncnc(Nc3ccc(F)c(Cl)c3)c2cc1OCCCN1CCOCC1 [Gefitinib] (20 µM)	1.1	1.04	0.991	1.18	0.983 (inactive)	1.06 (inactive)	0.993 (inactive)	1.14 (inactive)	0.997 (inactive)	1.02 (inactive)	1.02 (inactive)	1.1 (inactive)
